The values that follow come from PubChem BioAssay (EPA / NIEHS).

Each structure is given as a SMILES string. Active and inactive are the calls of the source. Rule for the calls: active = hit-call score of the fitted dose curve at least 0.9, where 1 is the maximum; inactive = score below 0.9.

The nature of one assay: BSK_3C_uPAR: BioMAP Diversity Plus: 3C Assay for Urokinase-type plasminogen activator receptor (uPAR) Biomarker Activity (AID 2282998). The following applies: BioMAP 3C HUVEC, uPAR biomarker ELISA; actives raise or lower the signal. The essentials: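 Endothelial primary cells of human umbilical vein origin received test chemical; 24 h later uPAR was assayed by ELISA. Fitting was bidirectional, DMSO as negative control.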
For orientation: An ELISA detects its analyte on a solid surface through an enzyme-linked reagent.
For orientation: AC50 means the concentration at which the activity in the assay is half-maximal. For `CCOC(=O)c1ccc(C2CCC(NC[C@H](O)COc3ccc(O)c(NS(C)(=O)=O)c3)CC2)cc1` (stereo not given in full), the AC50 is 31.2 µM (active).
With `CCOCCOCCOCCO`, the outcome was inactive.
Consider `COC(=O)c1ccccc1O`, for which the result was inactive.
The same measure, in the same setting: then `CC(=O)OC[C@H]1O[C@@](COC(C)=O)(O[C@H]2O[C@H](COC(C)=O)[C@@H](OC(C)=O)[C@H](OC(C)=O)[C@H]2OC(C)=O)[C@@H](OC(C)=O)[C@@H]1OC(C)=O`, with “inactive”.
As to `CCC(C)(C)C(=O)O[C@H]1C[C@@H](C)C=C2C=C[C@H](C)[C@H](CC[C@@H]3C[C@@H](O)CC(=O)O3)[C@H]21`, the half-maximal activity concentration (AC50) is 16.9 µM (active).
`CCCN(C1CCN(C(=O)C2CCNCC2)CC1)[C@@H]1CCc2ccc(OC)cc2C1`: the result was inactive.
`COc1ccc(/C=C/S(=O)(=O)NC(=O)c2ccc(C)cc2Cl)cc1`: the result was inactive.
Turning to `O=C(O)c1cc(N=Nc2ccc(S(=O)(=O)Nc3ccccn3)cc2)ccc1O`, the result was inactive.
The same measure, in the same setting: with `CC(C)=CCC/C(C)=C\CO` the entry was “inactive”; with `C=CCCCCCCCCC(=O)O`, “inactive”; with `O=C(O)CC(O)C(=O)O` (stereo not given), “inactive”.
Take `CC(=O)c1ccc2c(c1)[C@H](NC(=O)c1ccc(F)cc1)[C@@H](O)C(C)(C)O2`: the outcome was inactive.
As for `Oc1ccc2c(c1)-c1ccccc1C2`, the AC50 is 14.4 µM (active).
For `CC(C)=CCC/C(C)=C/CO`, the outcome was inactive.
For the molecule `CCc1cc(SCc2sc(-c3ccc(C(F)(F)F)cc3)nc2CN2CCN(c3ccc(OC)cc3)CC2)ccc1OCC(=O)O`, the AC50 is 7.74 µM (active).
Regarding `CCN(C(=O)c1cc(C)cc(OC[C@H](C)Nc2ccncc2)c1)C(C)C`, the result was inactive.
For the molecule `On1ccccc1=S`, the AC50 was 28.4 µM (active).
As to `CCOCCO`, the result was inactive.
Still for that read-out and setting: then `O=c1[nH]c2ccc(S(=O)CCN3CCC(Cc4ccc(F)cc4)CC3)cc2o1` (stereo not given), with “inactive”.
For the molecule `Fc1ccccc1[C@@H](F)COC1CCC(Nc2ncnc3[nH]ncc23)CC1` (stereo not given in full), the concentration at half-maximal activity (AC50) was 15.2 µM (active).
As to `COC(=O)CC(=O)OC`, the result was inactive.
The same measure, in the same setting: then `CCNc1ccccc1`, with “inactive”.
For the molecule `CC[C@H](C)C(=O)O[C@H]1C[C@@H](C)C=C2C=C[C@H](C)[C@H](CC[C@@H]3C[C@@H](O)CC(=O)O3)[C@H]21`, the AC50 is 18.3 µM (active).
With `COc1cccc(-c2ccc(/C=C\CN3CCCCCC3)cc2Cl)c1`, the AC50 was 24.3 µM (active).
Take `COc1ccc(-n2nc(C(F)F)cc2-c2ccc(S(C)=O)cc2)cc1` (stereo not given): the result was inactive.
On to `CCCCCCc1ccc(O)cc1O`, for which the AC50 is 31.8 µM (active).
For `COCCOc1cc2cc(C(=O)NC3CCN(C(C)C)CC3)n(CC(=O)Nc3ccc(Cl)cn3)c2cn1`, the outcome was inactive.
On the same count and under the same terms, with `CCOC(=O)CC(CC(=O)OCC)(OC(C)=O)C(=O)OCC` the entry was “inactive”.
For `CC(=O)OCCC(C)C`, the outcome was inactive.

The nature of the next assay: BSK_3C_VCAM1: BioMAP Diversity Plus: 3C Assay for Vascular cell adhesion molecule 1 (VCAM1) Biomarker Activity (AID 2282999). The following applies: BioMAP 3C HUVEC, VCAM1 ELISA, cytokine-stimulated; actives raise or lower the signal. The essentials: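 HUVEC primary cells, 24 h compound exposure; VCAM-1 by ELISA; gain/loss of signal fitted bidirectionally vs DMSO baseline.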
On to `COC(=O)c1ccccc1O`, for which the result was inactive.
As for `CCC(C)(C)C(=O)O[C@H]1C[C@@H](C)C=C2C=C[C@H](C)[C@H](CC[C@@H]3C[C@@H](O)CC(=O)O3)[C@H]21`, the concentration at half-maximal activity (AC50) is 29.9 µM (active).
As to `CCCN(C1CCN(C(=O)C2CCNCC2)CC1)[C@@H]1CCc2ccc(OC)cc2C1`, the result was inactive.
On to `COc1ccc(/C=C/S(=O)(=O)NC(=O)c2ccc(C)cc2Cl)cc1`, for which the outcome was inactive.
The same measure, in the same setting: then `CC(C)=CCC/C(C)=C\CO`, with “inactive”; and `O=C(O)CC(O)C(=O)O` (stereo not given), with “inactive”.
For `Oc1ccc2c(c1)-c1ccccc1C2`, the outcome was inactive.
Take `CC(C)=CCC/C(C)=C/CO`: the outcome was inactive.
With `CCc1cc(SCc2sc(-c3ccc(C(F)(F)F)cc3)nc2CN2CCN(c3ccc(OC)cc3)CC2)ccc1OCC(=O)O`, the AC50 is 27.7 µM (active).
Take `CCN(C(=O)c1cc(C)cc(OC[C@H](C)Nc2ccncc2)c1)C(C)C`: the outcome was inactive.
Regarding `CCOCCO`, the outcome was inactive.
Same read-out and setting: then `O=c1[nH]c2ccc(S(=O)CCN3CCC(Cc4ccc(F)cc4)CC3)cc2o1` (stereo not given), with “inactive”; and `COC(=O)CC(=O)OC`, with “inactive”; and `CCNc1ccccc1`, with “inactive”.
As for `COc1cccc(-c2ccc(/C=C\CN3CCCCCC3)cc2Cl)c1`, the half-maximal activity concentration (AC50) was 33.1 µM (active).
For the molecule `COc1ccc(-n2nc(C(F)F)cc2-c2ccc(S(C)=O)cc2)cc1` (stereo not given), the outcome was inactive.
Take `CCCCCCc1ccc(O)cc1O`: the AC50 is 34.3 µM (active).

A further assay can be described thus: BSK_4H_Eotaxin3: BioMAP Diversity Plus: 4H Assay for Eotaxin 3 Biomarker Activity (AID 2283000).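 For outcome: CCL26 protein level quantified by ELISA in parallel with SRB cytotoxicity check.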 The following applies: primary human endothelial cells (HUVEC); actives raise or lower the signal. The essentials:
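Readout is Eotaxin-3 (CCL26) level by ELISA in primary human umbilical vein endothelial cells harvested 24 h after chemical exposure; activity fitted in both directions against DMSO control.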
Turning to `CCOC(=O)c1ccc(C2CCC(NC[C@H](O)COc3ccc(O)c(NS(C)(=O)=O)c3)CC2)cc1` (stereo not given in full), the result was inactive.
For `CCOCCOCCOCCO`, the outcome was inactive.
For the molecule `COC(=O)c1ccccc1O`, the outcome was inactive.
On to `CC(=O)OC[C@H]1O[C@@](COC(C)=O)(O[C@H]2O[C@H](COC(C)=O)[C@@H](OC(C)=O)[C@H](OC(C)=O)[C@H]2OC(C)=O)[C@@H](OC(C)=O)[C@@H]1OC(C)=O`, for which the outcome was inactive.
With `CCC(C)(C)C(=O)O[C@H]1C[C@@H](C)C=C2C=C[C@H](C)[C@H](CC[C@@H]3C[C@@H](O)CC(=O)O3)[C@H]21`, the AC50 was 34.5 µM (active).
Regarding `CCCN(C1CCN(C(=O)C2CCNCC2)CC1)[C@@H]1CCc2ccc(OC)cc2C1`, the result was inactive.
`COc1ccc(/C=C/S(=O)(=O)NC(=O)c2ccc(C)cc2Cl)cc1`: the result was inactive.
Consider `O=C(O)c1cc(N=Nc2ccc(S(=O)(=O)Nc3ccccn3)cc2)ccc1O`, for which the result was inactive.
On to `CC(C)=CCC/C(C)=C\CO`, for which the result was inactive.
As to `C=CCCCCCCCCC(=O)O`, the outcome was inactive.
As to `O=C(O)CC(O)C(=O)O` (stereo not given), the result was inactive.
On the same count and under the same terms, with `CC(=O)c1ccc2c(c1)[C@H](NC(=O)c1ccc(F)cc1)[C@@H](O)C(C)(C)O2` the entry was “inactive”.
Regarding `Oc1ccc2c(c1)-c1ccccc1C2`, the AC50 is 23.3 µM (active).
Take `CC(C)=CCC/C(C)=C/CO`: the result was inactive.
On to `CCc1cc(SCc2sc(-c3ccc(C(F)(F)F)cc3)nc2CN2CCN(c3ccc(OC)cc3)CC2)ccc1OCC(=O)O`, for which the concentration at half-maximal activity (AC50) was 10.9 µM (active).
As for `CCN(C(=O)c1cc(C)cc(OC[C@H](C)Nc2ccncc2)c1)C(C)C`, the outcome was inactive.
Consider `On1ccccc1=S`, for which the AC50 is 16.1 µM (active).
Consider `CCOCCO`, for which the result was inactive.
For `O=c1[nH]c2ccc(S(=O)CCN3CCC(Cc4ccc(F)cc4)CC3)cc2o1` (stereo not given), the outcome was inactive.
As to `Fc1ccccc1[C@@H](F)COC1CCC(Nc2ncnc3[nH]ncc23)CC1` (stereo not given in full), the AC50 is 23.6 µM (active).
Turning to `COC(=O)CC(=O)OC`, the outcome was inactive.
For the molecule `CCNc1ccccc1`, the outcome was inactive.
In the case of `CC[C@H](C)C(=O)O[C@H]1C[C@@H](C)C=C2C=C[C@H](C)[C@H](CC[C@@H]3C[C@@H](O)CC(=O)O3)[C@H]21`, the AC50 was 31.5 µM (active).
For the molecule `COc1cccc(-c2ccc(/C=C\CN3CCCCCC3)cc2Cl)c1`, the AC50 was 28 µM (active).
For the molecule `COc1ccc(-n2nc(C(F)F)cc2-c2ccc(S(C)=O)cc2)cc1` (stereo not given), the outcome was inactive.
As to `CCCCCCc1ccc(O)cc1O`, the AC50 was 32.2 µM (active).
With `COCCOc1cc2cc(C(=O)NC3CCN(C(C)C)CC3)n(CC(=O)Nc3ccc(Cl)cn3)c2cn1`, the outcome was inactive.
With `CCOC(=O)CC(CC(=O)OCC)(OC(C)=O)C(=O)OCC`, the outcome was inactive.
As to `CC(=O)OCCC(C)C`, the result was inactive.
